In PubChem BioAssay:
Calls of active or inactive are those of the source.

Key:
Albumin (Bos taurus) = Albumin (Bos taurus) (UniProt P02769); assay: bovine serum albumin binders on microarray, profiling panel, artefact control for SMM control protein annotation, biochemical, small-molecule microarray, Alexa647 label, 635/667 nm fluorescence (AID 1118); settings: BSA-A647 binding, fluorescence 635 nm, higher = more signal;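 note: score merges 667 nm emission intensity and signal-to-noise per printed compound spot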
[1] = small-molecule microarray binders of probe aXIP, primary screen, biochemical, NeuroSMM set, 635/667 nm fluorescence (AID 1119); settings: higher = more signal, called active from +8 up or from −8 down;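 note: probe is the protein aXip251-270 applied at 1 µg/mL to compound-printed slides; binding of probe to printed compounds measured as 667 nm fluorescence plus signal to noise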
[2] = small-molecule binders of probe aNOTCH3, primary screen, biochemical, small-molecule microarray, 635/667 nm fluorescence (AID 1120); settings: higher = more signal;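 note: probe is a biotin-tagged antibody raised against NOTCH3 rather than NOTCH3 protein; score merges spot fluorescence near 667 nm with spot signal to noise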
[3] = small-molecule binders of probe aNOTCH2, primary screen, biochemical, small-molecule microarray, 635/667 nm fluorescence (AID 1121); settings: higher = more signal;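 note: score merges feature fluorescence read at 667 nm with its signal to noise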
[4] = target: Carbonic anhydrase 2 (Homo sapiens) (UniProt P00918); assay: CAII small-molecule binders, profiling panel, biochemical, small-molecule microarray, Alexa647-labelled CAII (AID 1122); settings: CAII-A647 binding fluorescence, higher = more signal
[5] = COS7 lysate on small-molecule microarray, probe aHis, 635 nm (AID 1123); settings: COS7 cell lysate, fluorescence, higher = more signal;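 note: z-score combines 667nm fluorescence intensity with signal-to-noise per printed compound spot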
[6] = compound binding in COS7 lysate, probe aLAP1, primary screen, cell lysate, small-molecule microarray (AID 1124); settings: probe aLAP1, fluorescence, higher = more signal;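 note: lysate comes from COS7 cells expressing LAP1 and is applied at 0.3 µg/mL; score merges spot fluorescence near 667 nm with signal-to-noise over triplicate slides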
Sam68 (KHDRBS1) = assay: Sam68 small-molecule binders, primary screen, biochemical, small-molecule microarray, 635 nm fluorescence (AID 1125); settings: small-molecule microarray binding, higher = more signal;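 note: score merges 667 nm channel intensity with signal to noise over triplicate slides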
[7] = system: Chordin-like protein 2 (CHRDL2); assay: CHRDL2 small-molecule binders, primary screen, biochemical, small-molecule microarray, 635 nm fluorescence (AID 1126); settings: small-molecule microarray binding, fluorescence 635 nm; higher = more signal;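 note: printed compound slides probed with Chrdl2 protein at 4 µg/mL for 1 h at 4 C; score merges 667 nm emission intensity with signal to noise over three replicate slides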
[8] = target: Concanavalin-A (Canavalia ensiformis) (UniProt P02866); assay: ConA small-molecule binders, primary screen, artefact control for SMM control protein annotation, biochemical, small-molecule microarray, Alexa647 label, 635 nm (AID 1127); settings: ConA-A647 binding fluorescence, higher = more signal;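 note: z combines 667 nm emission intensity with signal-to-noise across three replicate slides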
Chain of Concanavalin-A (Canavalia ensiformis) (P02866 whole entry, looked up): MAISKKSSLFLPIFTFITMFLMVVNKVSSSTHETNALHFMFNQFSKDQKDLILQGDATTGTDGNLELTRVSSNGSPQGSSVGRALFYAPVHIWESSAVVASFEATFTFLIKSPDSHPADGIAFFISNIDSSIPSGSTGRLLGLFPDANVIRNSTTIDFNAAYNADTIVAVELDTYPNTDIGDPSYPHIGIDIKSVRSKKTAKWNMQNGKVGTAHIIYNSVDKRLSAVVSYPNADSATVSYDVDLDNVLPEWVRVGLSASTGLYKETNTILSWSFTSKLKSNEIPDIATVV

Chain of Albumin (Bos taurus) (P02769 whole entry, looked up): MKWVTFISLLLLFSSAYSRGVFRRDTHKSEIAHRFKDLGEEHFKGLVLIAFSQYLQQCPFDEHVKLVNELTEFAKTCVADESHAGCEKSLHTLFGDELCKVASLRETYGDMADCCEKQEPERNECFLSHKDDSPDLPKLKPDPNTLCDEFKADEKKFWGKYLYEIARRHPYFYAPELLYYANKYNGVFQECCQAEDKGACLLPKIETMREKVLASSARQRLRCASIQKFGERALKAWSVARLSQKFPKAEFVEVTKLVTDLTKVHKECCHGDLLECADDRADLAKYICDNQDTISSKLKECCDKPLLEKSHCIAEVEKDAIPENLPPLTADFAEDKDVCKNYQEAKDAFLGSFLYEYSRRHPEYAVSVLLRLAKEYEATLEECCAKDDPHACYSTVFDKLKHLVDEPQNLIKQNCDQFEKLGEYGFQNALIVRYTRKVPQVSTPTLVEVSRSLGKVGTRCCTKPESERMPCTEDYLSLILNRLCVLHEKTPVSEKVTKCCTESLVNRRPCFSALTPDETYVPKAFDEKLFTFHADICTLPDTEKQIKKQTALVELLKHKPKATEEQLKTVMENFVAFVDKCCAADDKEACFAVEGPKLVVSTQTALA

Row | Compound | composite z-score (Albumin (Bos taurus)) | composite Z-score [1] | composite z-score [2] | composite z-score [3] | composite z-score [4] | composite z-score [5] | composite z-score [6] | composite z-score (Sam68 (KHDRBS1)) | composite z-score [7] | composite z-score [8]
1 | CC[C@H]1C2=C3C(CC[C@H]4C(OCc5ccc(F)cc5C(F)(F)F)OC[C@](C)([C@@H]34)N(C(=O)OC(C)(C)C)C2)C(COC(C)=O)C1COC(C)=O (stereo not given in full) | 0.761 | -0.0238 (inactive) | 0.335 | 0.173 | 0.345 | 2.76 | 0.2 | 1.29 | -1.23 | 0.957
2 | C=C(C)C1CN([C@H](CO)c2ccccc2)C(=O)/C1=C\c1ccccc1 (stereo not given in full) | 0.252 | -0.137 (inactive) | -0.0647 | -0.0741 | 0.158 | -0.574 | 0.027 | 0.168 | 0.467 | 0.0006
3 | COC(=O)[C@@]1(Cc2ccccc2)[C@H]2c3cc(C(=O)N(C)C)n(Cc4nc5ccccc5[nH]4)c3C[C@H]2CN1C(=O)c1ccccc1 | 1.01 | 0.0729 (inactive) | 0.266 | 0.0576 | 0.826 | 3.44 | 0.972 | 1.24 | -0.538 | 1.09
4 | CCCNC(=O)[C@@]1(Sc2ccc(C)cc2)CC(=O)N(Cc2cc(C(F)(F)F)cc(C(F)(F)F)c2)[C@@H]1c1ccc(CO)cc1 | -0.919 | -0.0135 (inactive) | -0.163 | -0.169 | 0.504 | 0.506 | -0.0318 | -0.528 | -1.11 | -0.149
5 | COC(=O)[C@@]1(Cc2ccc(F)cc2)[C@H]2c3cc(C(=O)N4CCCC4)n(C[C@H](O)CO)c3C[C@H]2CN1C(=O)c1ccccc1 | 1.13 | 0.133 (inactive) | 0.591 | 0.678 | 0.844 | 2.88 | 1.23 | 0.208 | 0.0578 | 0.779
6 | COc1cccc(C)c1NC(=O)O[C@H]1[C@H](OC(=O)Nc2ccc3c(c2)OCO3)[C@H](OC(=O)Nc2ccc3c(c2)OCO3)[C@@H](OC)O[C@@H]1CO | 0.428 | 0.645 (inactive) | 0.473 | -0.101 | 0.3 | 1.43 | 0.405 | 1.3 | 0.0955 | 1.17
7 | C=CC[C@]1(C(=O)NCCN2CCOCC2)N=C(c2ccc(OCCCO)cc2)O[C@H]1c1ccccc1 | -0.051 | 0.0999 (inactive) | 0.0813 | 0.0564 | 0.703 | 1.51 | 0.601 | 1.18 | 0.708 | 0.469
8 | COCCOC(=O)N1C(=O)[C@@]2(c3cc(C#CCC(C(=O)OC)C(=O)OC)ccc31)[C@H](C(=O)N1CCc3cc(OC)c(OC)cc3C1)[C@H]1C(=O)O[C@H](c3ccccc3)[C@H](c3ccccc3)N1[C@@H]2c1ccccc1OCCO | 0.329 | -0.331 (inactive) | 0.182 | -0.106 | 0.401 | 0.977 | 0.75 | 1.3 | 0.854 | 1.14
9 | CC1CC/C=C\[C@H]2OC34C=CCN(C(C)C)C(=O)[C@H]3N(C(C)CO)C(=O)[C@@H]4C2C(=O)O1 (stereo not given in full) | 0.702 | 0.439 (inactive) | -0.162 | -0.115 | 0.418 | -0.406 | -0.108 | -0.26 | -0.337 | -0.0657
10 | C=CCC(OC(C)=O)[C@@H]1[C@@H](N(Cc2ccc(-c3ccccc3)cc2)C(=O)Cc2ccc(OC)cc2)c2cc(OCCCO)ccc2N1C(=O)c1ccc2ccccc2c1 (stereo not given in full) | 0.234 | -0.0949 (inactive) | -0.043 | -0.176 | 0.269 | 0.198 | 0.165 | 0.0843 | -0.225 | 0.134
11 | C=CCOC(=O)[C@H]1[C@@H]2C(=O)O[C@@H](c3ccccc3)[C@@H](c3ccccc3)N2[C@@H](c2ccc(OCCOC(=O)[C@H]3C[C@H]4C(=O)NCC(=O)N4[C@H]3c3cccc(OCCO)c3)cc2)[C@]12C(=O)Nc1ccc(I)cc12 | -0.0037 | 0.642 (inactive) | 0.138 | -0.125 | 0.567 | 2.2 | 0.692 | 1.29 | 0.866 | 1.14
12 | C=CC[C@H](OC(=O)Nc1ccc(SC)cc1)c1ccc(O)c(F)c1 | 0.333 | 0.514 (inactive) | -0.246 | -0.168 | 0.577 | 0.596 | -0.172 | -1.28 | -0.174 | -0.873
13 | COc1ccc(C#Cc2ccc3c(c2)[C@]2(C(=O)N3)[C@H](c3ccccc3OCCO)N3[C@H](c4ccccc4)[C@H](c4ccccc4)OC(=O)[C@H]3[C@@H]2C(=O)NC[C@H](O)c2ccccc2)cc1 | 0.579 | -0.419 (inactive) | 0.11 | -0.0942 | 0.373 | 1.98 | 0.359 | 1.32 | -0.0767 | 1.07
14 | O=C1O[C@H](c2ccccc2)[C@H](c2ccccc2)N2[C@H]1[C@@H](C(=O)N1CCN(c3ncccn3)CC1)[C@]1(C(=O)Nc3ccc(C#CC4(O)CCCCCC4)cc31)[C@H]2c1ccc(O)cc1 | 0.605 | -0.019 (inactive) | 0.0556 | -0.162 | 0.673 | 1.28 | 0.329 | 1.31 | -0.0362 | 0.946
15 | COc1ccc(NN2C(C(O)c3ccccc3)C=CC3C(=O)N(C4CCCCC4)C(=O)C32)cc1 (stereo not given) | 0.74 | 0.38 (inactive) | 0.147 | -0.0047 | 0.749 | 2.67 | 0.4 | 1.32 | -0.223 | 1.12
16 | CO[C@H]1O[C@H](CO)[C@@H](OC(=O)CCc2ccccc2)[C@@H]2OC(=O)[C@@H](Cc3ccc4ccccc4c3)C/C=C/C[C@H](Cc3ccc4ccccc4c3)C(=O)O[C@@H]12 | 0.199 | 0.128 (inactive) | -0.21 | -0.172 | 0.191 | 1.18 | 0.273 | -0.183 | -1.34 | 0.208
17 | COc1cc2c(cc1OC)CN(C(=O)[C@@H]1[C@H]3C(=O)O[C@H](c4ccccc4)[C@H](c4ccccc4)N3[C@H](c3ccc(O)cc3)[C@@]13C(=O)Nc1ccc(C#CC4=CCCCC4)cc13)CC2 | 0.833 | -0.0662 (inactive) | 0.0522 | -0.0142 | 0.5 | 1.49 | 0.453 | 1.3 | 0.153 | 1.1
18 | Cc1ccc(S[C@]2(C(=O)NCC(C)C)CC(=O)N(C(C)C)[C@@H]2c2ccc(CO)cc2I)cc1 | -0.0268 | 0.849 (inactive) | -0.019 | -0.057 | 0.56 | 1.07 | 0.801 | -0.236 | -0.802 | -1.16
19 | COC(=O)C1(CC(C)C)C=C2C(=C(C)C(=O)C2C)CN1 (stereo not given) | -0.293 | 1.64 (inactive) | 0.786 | 0.175 | 0.754 | 1.63 | 0.311 | -0.0177 | 0.0633 | -0.667
20 | COCCCNC(=O)[C@@]1(c2ccc([N+](=O)[O-])cc2)CC(=O)N(C2CCCCC2)[C@@H]1c1ccc(CO)cc1I | -0.102 | 2.09 (inactive) | -0.095 | 0.0409 | 0.427 | 2.23 | 0.426 | 1.03 | 0.151 | 1.14
21 | COC(=O)[C@]1(Cc2ccccc2N=[N+]=[N-])N=C(c2ccc(OCCCO)cc2)O[C@@H]1c1ccccc1CN=[N+]=[N-] | -0.836 | 0.636 (inactive) | 0.169 | -0.0439 | 0.483 | 1.36 | -0.0388 | 1.27 | 0.232 | 0.844
22 | O=C1OCC=C[C@H]2OC34C=CCN(Cn5nnc6ccccc65)C(=O)[C@H]3N(CCO)C(=O)[C@@H]4[C@@H]12 (stereo not given in full) | -1.46 | -0.358 (inactive) | -0.173 | -0.171 | 0.935 | 0.32 | -0.137 | 0.184 | -1.43 | -0.941
23 | COC(=O)[C@@]1(Cc2ccc(F)cc2)[C@@H]2C(=CC(=O)[C@H]2CC(=O)C(=O)N2CCCC2)CN1C(=O)c1ccccc1 | 1.02 | -0.131 (inactive) | 1.24 | 0.845 | 0.65 | 3.14 | 0.805 | 1.22 | 0.484 | 0.455
24 | C=CCNC(=O)[C@H]1[C@@H]2C(=O)O[C@@H](c3ccccc3)[C@@H](c3ccccc3)N2[C@@H](c2ccc(OCCO)cc2)[C@]12C(=O)N(C(=O)OCCOC)c1ccc(C#CCNC(N)=O)cc12 | 0.452 | -0.0518 (inactive) | 0.0927 | -0.0132 | 0.396 | 1.73 | 0.812 | 1.22 | 0.742 | 1.11
25 | COC(=O)[C@@]1(Cc2ccc(OC)cc2)[C@H]2c3cc(C(=O)N(C)C)n(Cc4c(CO)[nH]cc(C)c4=O)c3C[C@H]2CN1C(=O)c1ccccc1 | 0.302 | 0.0713 (inactive) | 0.23 | 0.484 | 0.876 | 2.97 | 0.221 | 0.55 | -0.31 | 0.554
26 | C=CCN1C(=O)[C@]2(O[C@H](CCO)[C@@H]([Si](C)(C)c3ccc(OC)cc3)[C@@H]2C)c2cc(N3C(=O)c4ccccc4Oc4ccccc43)ccc21 | 0.493 | -0.0467 (inactive) | -0.0328 | -0.125 | 0.467 | 0.506 | 0.199 | 1.11 | -0.175 | 0.91
